Pf growth 96h – Primary qHTS for delayed death inhibitors of the malarial parasite plastid, 96 hour incubation; P. falciparum luciferase reporter growth, 96 h; Potency, µM (series often up to 28.7 µM), inactives show top-dose activity change, negative = inhibition, usual class: inhibitors; 320,000 compounds, 6.9% hits; AID 504834, 2011; further: potency means the concentration at half of the fitted maximal effect; on the % scale 0 is the no-effect control and ±100 the full control effect
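Two parasite generations (96 h, 37 C, 5% CO2) of compound exposure in infected erythrocytes (0.05% parasitemia, 2% hematocrit). Luciferase-reporter P. falciparum; decreased luminescence indicates inhibited growth, aimed at apicoplast-acting delayed death.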
CHX counter – Cycloheximide Counterscreen for Small Molecule Inhibitors of Shiga Toxin | AID 2314, 2010 | cell reporter, cycloheximide protein synthesis inhibition counterscreen | max response, % | 300,000 compounds, 12% hits; in the data active means max response mostly above about 13%, no sharp cut-off; inactive means mostly below about 14%; further: read at 38.3 µM for the half of the compounds with a filed dose; 0% is about no effect
Pf growth 48h – Primary qHTS for delayed death inhibitors of the malarial parasite plastid, 48 hour incubation; P. falciparum luciferase growth in erythrocytes, 48 h; Potency, µM (doses to about 28.7 µM), for inactives: top-dose activity change, negative = inhibition, usual class: inhibitors; 310,000 compounds, 5.9% hits; further: potency means the concentration at half of the fitted maximal effect; on the % scale 0 is the no-effect control and ±100 the full control effect
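Compounds are pin-transferred into medium, infected erythrocytes (2% hematocrit, 0.1% parasitemia final) are added, and plates sit one parasite generation at 37 C in 5% CO2. Detection reagent is then added and luminescence measured.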
HCV inh – qHTS Assay for Inhibitors of Hepatitis C Virus (HCV); 340,000 compounds, 3.4% hits; Potency, µM (series often up to 41.8 µM), for the others: at the top dose activity change, negative = inhibition, hits mostly inhibitors; Huh7.5.1 HCVcc-Cre infection, luciferase reporter, 44 h; AID 651820, 2012; further: potency means the concentration at half of the fitted maximal effect; on the % scale 0 is the no-effect control and ±100 the full control effect
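Infectious HCVcc-Cre (~0.5 moi) was added to cells just after compound, with cells seeded 4 h earlier at 1,000 per well. Luciferase activity after 44 h culture reported infection; substrate was incubated 15 min at room temperature before reading.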
AMA1 RON2 block – qHTS for Inhibitors of AMA1-RON; Towards Development of Antimalarial Drug Lead: Primary Screen; Potency, µM (top dose mostly 58.2 µM), for inactives: at the top dose activity change, negative = inhibition, usual class: inhibitors; AlphaScreen AMA1-biotinylated RON2 peptide binding; 360,000 compounds, 0.2% hits;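 further: potency means the concentration at half of the fitted maximal effect; 0% = vehicle wells and -100% = peptide control; nearly all actives have a fitted effect of over 45% in size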
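AMA1 (3D7) with his tag at 25 nM final met compounds first, then biotinylated RON2 peptide at 25 nM; detection used donor plus acceptor beads, 10 µg/mL apiece, read by AlphaScreen after 30 min at room temperature.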
Shiga inhibitor – A qHTS for Small Molecule Inhibitors of Shiga Toxin | inhibition, % at 38.7 µM | Vero cells, Shiga toxin protein synthesis inhibition reporter | 290,000 compounds, 9.2% hits; in the data active means inhibition mostly above about 28%, no sharp cut-off; inactive means mostly below about 43%; further: 0% is about no effect
An asterisk follows results filed as active. In the library only some 21% were active in any assay of this set; here they are far more common. Unless noted, the call rests on the fitted dose curve; in most records, active means well fitted curve in the direction sought with a large enough effect; inconclusive means small, poorly fitted or top-dose-only effect, or another doubt; inactive means no such curve, though single readings can be large; an effect the other way counts as inactive or inconclusive.

Results for Cc1ccccc1CC1(CO)CCCN(C(=O)CCC(=O)c2ccccc2)C1 (stereo not given) ?
Pf growth 96h: 1%; CHX counter: 1; Pf growth 48h: 11%; HCV inh: 15%; AMA1 RON2 block: -2%; Shiga inhibitor: 19

Results for COc1ccc(/C=N/N2C(=O)C3C4C=CC(CC4)C3C2=O)c(OC)c1 (stereo not given) ?
Pf growth 96h: -23%; CHX counter: 45*; Pf growth 48h: 30%; HCV inh: 4%; AMA1 RON2 block: 3%; Shiga inhibitor: 55*

How did Cc1ccc(NC(=O)Cc2ccccc2Cl)cc1S(=O)(=O)N(C)C do in these assays?
Pf growth 96h: inconclusive; CHX counter: 5; Pf growth 48h: 0%; HCV inh: inconclusive; AMA1 RON2 block: -12%; Shiga inhibitor: -2

What do the screens show for `O=C(Cn1ccc(C(F)(F)F)n1)N/N=C/c1ccc2c(c1)OCO2`?
Pf growth 96h: 19%; CHX counter: 37*; Pf growth 48h: 32%; HCV inh: 4%; AMA1 RON2 block: 6%; Shiga inhibitor: 122*

What do the screens show for `CCCNC(=O)C1(C)CCCN(Cc2ccc(C(F)(F)F)cc2)C1` (stereo not given)?
AMA1 RON2 block: -8%

Results for CC(NCC(=O)NC(=O)NCCC1=CCCCC1)c1ccc(S(N)(=O)=O)cc1 (stereo not given) ?
HCV inh: 10%; AMA1 RON2 block: inconclusive

What do the screens show for `Cc1ccc(S(=O)(=O)N2CCCCC2)cc1NC(=O)c1ccc(=O)[nH]c1`?
AMA1 RON2 block: -3%

Results for CCOC(=O)/C(=N\Nc1ccccc1)S(=O)(=O)c1ccccc1 ?
Pf growth 96h: 0%; CHX counter: 22; HCV inh: -23%; AMA1 RON2 block: -19%; Shiga inhibitor: 25

How did Cc1ccc(C)c(OCCC(=O)OCC(=O)N2CCN(S(=O)(=O)c3ccc(Cl)cc3)CC2)c1 do in these assays?
Pf growth 96h: 44%; Pf growth 48h: inconclusive; HCV inh: inconclusive; AMA1 RON2 block: 3%

What do the screens show for `O=C(COC(=O)COc1ccccc1[N+](=O)[O-])Nc1cccc(Br)c1`?
Pf growth 96h: 44%; CHX counter: 15*; Pf growth 48h: 20%; HCV inh: 30%; AMA1 RON2 block: 6%; Shiga inhibitor: -6

Results for CCCCOc1cccc(C2/C(=C(\O)c3ccc4c(c3)OCCO4)C(=O)C(=O)N2CCN2CCOCC2)c1 (stereo not given) ?
Pf growth 96h: inconclusive; CHX counter: -1; Pf growth 48h: -27%; HCV inh: 12%; AMA1 RON2 block: 1%; Shiga inhibitor: 2

What do the screens show for `CCN1CCN(CCCNC(=O)c2ccc3c(Cl)c4c(nc3c2)CCCC4)CC1`?
Pf growth 96h: -13%; CHX counter: -7; Pf growth 48h: inconclusive; HCV inh: inconclusive; AMA1 RON2 block: 9%; Shiga inhibitor: -10

How did C[C@H](CO)N1C[C@H](C)[C@@H](CN(C)C(=O)NC2CCCCC2)Oc2ccc(NC(=O)Nc3ccccc3)cc2C1=O do in these assays?
HCV inh: 4%; AMA1 RON2 block: 6%

Results for CCCC(=O)Nc1nc(-c2ccc3c(c2)OCCO3)cs1 ?
Pf growth 96h: 97%; CHX counter: 40*; Pf growth 48h: 75%; HCV inh: inconclusive; AMA1 RON2 block: 4%; Shiga inhibitor: 93*

What do the screens show for `O=C(O)c1ccc(S(=O)(=O)c2ccc3c(c2)C(=O)N(c2ccccc2[N+](=O)[O-])C3=O)cc1`?
Pf growth 96h: 13µM*; CHX counter: -1; Pf growth 48h: 6%; HCV inh: 2%; AMA1 RON2 block: -3%; Shiga inhibitor: -33

What do the screens show for `Cc1cccc(C(=O)NC(Oc2ccccc2)C(Cl)(Cl)Cl)c1` (stereo not given)?
Pf growth 96h: 7.4µM*; CHX counter: -1; Pf growth 48h: inconclusive; HCV inh: -2%; AMA1 RON2 block: 2%; Shiga inhibitor: -3
